Only a selection was taken, and hits are over-represented in it overall.
TDP1 cell noCPT – qHTS for Inhibitors of human tyrosyl-DNA phosphodiesterase 1 (TDP1): qHTS in cells in absence of CPT | AID 686978, 2013 | hit rate 15% among 420,000 | DT40 Tdp1-/- hTDP1 cells, no CPT, ATP luminescence, 48 h | Potency, µM (top dose mostly 46.2 µM), inactives show top-dose activity change, negative = growth inhibition, hits mostly inhibitors; also: potency is read from the fitted curve at half-maximal effect; nearly all actives have a fitted effect of over 55% in size
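Seeded 400 DT40-hTDP1 cells/well (vehicle DMSO, no 20 nM CPT); pinned compounds; ≥48 hr at 37 °C; CellTiter-Glo luminescence as viability measure.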
HT1080-NT tox – kills 2HG-producing HT-1080-NT fibrosarcoma cells; HT-1080-NT fibrosarcoma viability, CellTiter-Glo ATP luminescence, 48 h; Potency, µM (top dose mostly 46.1 µM), for the others: at the top dose activity, negative = less viability, usual class: cytotoxic; hit rate 1.6% among 360,000; AID 686970;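 also: NT is the 2HG producing partner of a matched IDH1 knockdown line; potency is read from the fitted curve at half-maximal effect; 0% = DMSO-treated cells and -100% = media-only wells without cells; nearly all actives have a fitted effect of over 55% in size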
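Viability by CellTiter-Glo luminescence after 48 h compound exposure at 37C of HT-1080-NT cells (750/well, RPMI, 5% FBS). % activity scaled between DMSO wells and medium-only wells, then curve-fitted and categorized by curve class.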
IL-1B inflam inh – inflammasome signaling inhibition, IL-1 beta readout. THP-1 LPS/ATP IL-1B secretion, AlphaLISA, 16 h; stronger effect = lower value. activity change, % at 57.5 µM. hit rate 4.7% among 360,000. AID 743279; in the data active = activity change below about -50%; inconclusive = mostly about -30% to -49%
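Secreted IL-1B measured by AlphaLISA bead assay after 16 h compound exposure of THP-1 cells; compounds (final up to 57.5 uM) added 1 h before LPS (250 ng/mL) and ATP (1.25 mM) stimulation; lower signal means less secretion.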
DT40 TDP1 CPT – DT40-hTDP1 cell growth loss with CPT. chicken DT40 Tdp1-/-;hTDP1 cells + 20 nM CPT, ATP luminescence, 48 h. Potency, µM (series often up to 46.2 µM), without a hit: top-dose activity change, negative = growth inhibition, most hits filed as inhibitors. hit rate 12% among 420,000. AID 686979; also: potency is read from the fitted curve at half-maximal effect; nearly all actives have a fitted effect of over 55% in size
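Chicken DT40 Tdp1-/- cells stably complemented with human TDP1 were seeded at 400 cells/well in medium containing 20 nM camptothecin, exposed to pin-transferred compounds, and grown at 37 °C for at least 48 hr. Viability was read as ATP luminescence.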
HT1080 IDH1KD tx – toxicity to HT-1080 IDH1 knockdown cells (counter line). HT-1080 IDH1 knockdown viability, ATP luminescence, 48 h. Potency, µM (top dose mostly 46.1 µM), for the others: at the highest dose activity, negative = toxicity, most hits filed as cytotoxic. hit rate 2% among 360,000. AID 686971;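 also: potency is read from the fitted curve at half-maximal effect; 0% = DMSO wells and -100% = cell-free medium wells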
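Cytotoxicity counter-line: IDH1KD HT-1080, 48 h, CellTiter-Glo. Curves classed by r2, magnitude and activity.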
12-LOX inh – inhibitors of human 12S-lipoxygenase ALOX12 | P18054 | purified 12hLO, xylenol orange hydroperoxide absorbance | Potency, µM (doses to about 108 µM), without a hit: at the highest dose activity change, negative = inhibition, actives largely listed as inhibitors | hit rate 1.1% among 580,000 | AID 1671190; also: potency is read from the fitted curve at half-maximal effect
Target sequence (P18054 whole entry, looked up): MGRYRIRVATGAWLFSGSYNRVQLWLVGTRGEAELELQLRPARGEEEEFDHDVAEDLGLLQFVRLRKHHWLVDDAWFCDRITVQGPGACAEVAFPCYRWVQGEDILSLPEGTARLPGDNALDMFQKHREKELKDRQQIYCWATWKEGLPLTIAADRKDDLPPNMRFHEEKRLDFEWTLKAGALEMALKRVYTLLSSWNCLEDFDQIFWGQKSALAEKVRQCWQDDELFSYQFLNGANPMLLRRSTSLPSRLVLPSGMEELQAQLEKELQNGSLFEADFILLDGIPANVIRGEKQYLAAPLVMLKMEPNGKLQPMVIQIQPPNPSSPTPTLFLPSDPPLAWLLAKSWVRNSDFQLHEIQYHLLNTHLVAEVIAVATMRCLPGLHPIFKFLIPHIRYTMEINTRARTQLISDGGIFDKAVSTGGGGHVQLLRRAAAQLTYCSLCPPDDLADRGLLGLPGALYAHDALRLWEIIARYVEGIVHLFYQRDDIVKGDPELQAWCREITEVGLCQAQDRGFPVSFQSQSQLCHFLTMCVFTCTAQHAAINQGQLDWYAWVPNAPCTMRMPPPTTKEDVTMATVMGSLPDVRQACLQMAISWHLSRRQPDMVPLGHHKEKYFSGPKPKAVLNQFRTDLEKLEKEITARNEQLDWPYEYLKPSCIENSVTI
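Hydroperoxide product was detected by ferrous iron/xylenol orange as the 573 to 405 nm absorbance ratio. Arachidonic acid at 40 uM (final) was turned over for 30 min at room temperature by 150 nM human 12hLO, pH 7.0 Hepes buffer, after 15 min compound preincubation.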
Starred values were filed as active, the others as inactive; ? = inconclusive; / = not tested or not shown; [ ] = another dose, or the depositor's remark. Unless noted, calls follow the shape of the dose curve; as a rule, active = well fitted curve in the direction sought with a large enough effect; inconclusive = small, poorly fitted or top-dose-only effect, or another doubt; inactive = no such curve, though single readings can be large; an effect the other way counts as inactive or inconclusive. Unless noted, % is scaled to controls: 0 for no effect and ±100 for the full control effect.

SMILES | TDP1 cell noCPT | HT1080-NT tox | IL-1B inflam inh | DT40 TDP1 CPT | HT1080 IDH1KD tx | 12-LOX inh
Cc1ccc(-c2nn3c(=O)cc(CNC(=O)COc4ccc(C(C)(C)C)cc4)nc3s2)cc1 | / | / | / | / | / | -10%
O=S(=O)(c1cccc(Cl)c1)n1c(/C=C/c2ccccc2Cl)nc2ccccc21 | 13µM* | / | / | 18µM* | / | ?
Cc1nn(Cc2ccc(F)cc2)c(Cl)c1/C=N/NC(=O)c1ccccc1 | ? | ? | 23 | -1% | ? | 0%
CN(C)c1cc2c(cc1NS(=O)(=O)c1ccccc1)n(C)c(=O)n2C | ? | -3% | 4 | ? | -2% | ?
Cc1ccccc1NC(=O)Nc1ccc(C(F)(F)F)cc1 | 8.2µM* | -28% | -10 | 9.2µM* | ? | -15%
O=C1Sc2ccc(S(=O)(=O)N(Cc3ccccc3)Cc3ccccc3)c3cccc1c23 | / | / | / | / | / | 1%
CCCCn1cc(S(=O)(=O)c2ccc(C)cc2)c(=O)c2cc(F)c(N3CCCCC3)cc21 | 13µM* | / | / | 18µM* | / | 1%
Nc1ncncc1-c1ccc([N+](=O)[O-])cc1 | ? | 0% | -2 | 16µM* | 6% | -1%
CCOc1ccc(NC(=O)COC(=O)CN2CCCCCC2=O)cc1 | -10% | 7% | -9 | -1% | 8% | -7%
Cc1cccc(NC(=S)NNC(=O)c2ccccc2OC(F)F)c1 | 29µM* | 3% | -4 | 23µM* | -3% | 1%
CCCC(OC(=O)CC1Sc2ccccc2NC1=O)C(=O)NCc1ccco1 (stereo not drawn) | ? | -3% | -23 | -23% | -22% | 32µM*
O=S(=O)(Cc1ccccc1)c1cnc2ccccc2n1 | 16µM* | ? | -89* | 16µM* | ? | 0%
CCOc1cc(NC(=O)C2CC2)c(OCC)cc1NC(=O)c1cccc(F)c1 | -20% | 1% | 27 | -6% | 9% | 3%
COCc1nc(-c2nc3c([nH]2)CC(c2ccc(Cl)cc2)CNC3=O)no1 (stereo not drawn) | / | / | / | / | / | 94%
CCOC(=O)[C@]12CCCC=C1N(Cc1ccc(Cl)cc1Cl)C(=O)[C@H](CC(=O)NCC13CC4CC(CC(C4)C1)C3)C2 | 18µM* | -16% | -6 | ? | ? | -1%
O=C(N/N=C/c1cccc([N+](=O)[O-])c1O)C(O)(c1ccccc1)c1ccccc1 | 26µM* | -23% | 38 | ? | ? | 0%
NC(=O)C1CCN(Cc2cccc(C(F)(F)F)c2)CC1 | / | / | / | / | / | 48%
O=C(Nc1cccc(C2OC(=O)N(Cc3ccccc3)C2C(=O)Nc2ccccc2)c1)c1ccco1 (stereo not drawn) | / | / | / | / | / | -1%
O=C(COC(=O)c1cc([N+](=O)[O-])ccc1N1CCOCC1)NCc1ccccc1 | -11% | -7% | -16 | -6% | -4% | ?
C[C@@H](C(=O)NCc1ccccn1)[C@H]1C[C@]1(C)[C@H](NC(=O)OCc1ccccc1)c1ccccc1 | 16µM* | -9% | -24 | 23µM* | 1% | 7%
Cc1nc2scc(CC(=O)N3CCCC3)n2c(=O)c1-c1cc(C)n(-c2ccc(C(C)C)cc2)n1 | / | / | / | / | / | 38%
CSc1nn(CC(=O)Nc2cc(C)ccc2C)c(N)c1S(=O)(=O)c1ccccc1 | 6.5µM* | / | / | ? | / | -24%
COc1cc2c(cc1OC)C1=NC(=O)CN1C(SCc1ccc(C)cc1)=N2 | 2.6µM* | -3% | 10 | 6.5µM* | 0% | ?
CCOc1ccc(NC(c2ccc(Cl)cc2)c2nnc(-c3cccc(F)c3)o2)cc1 (stereo not drawn) | -28% | / | / | ? | / | -7%
Cc1noc(C)c1COc1ccc(C(=O)Nc2ccccn2)cc1 | -2% | -7% | -15 | ? | -3% | ?
SMILES | TDP1 cell noCPT | HT1080-NT tox | IL-1B inflam inh | DT40 TDP1 CPT | HT1080 IDH1KD tx | 12-LOX inh
Nc1cc2nsnc2cc1Br | 5.8µM* | -18% | -4 | 5.8µM* | ? | ?
COc1ccc(-c2nc(N3CCN(C)CC3)sc2-c2ccc(OC)cc2)cc1 | 29µM* | -17% | -20 | ? | ? | ?
CC1Cc2ccccc2N1C(=O)CSc1nncn1C (stereo not drawn) | -20% | 18% | 4 | 8% | 6% | -4%
NC(=O)c1ccc(NC(=O)c2nccnc2N)cc1 | / | / | / | / | / | 28%
Cc1ccc(-c2c[n+](Cc3cccc(Cl)c3)c3n2CCC3)cc1 | 0.52µM* | ? | -81* | 0.92µM* | ? | ?
Cc1ccc(Sc2ccc(/C=C3/C(=O)NN(c4ccccc4)C3=O)o2)cc1 | 16µM* | 0% | -24 | ? | 1% | ?
CS(=O)(=O)C1(C(=O)O)CCCC1 | / | / | / | / | / | -20%
O=C(N/N=C/c1cc(Br)c(O)c(Br)c1O)c1ccc2c(c1)OCCO2 | 8.2µM* | ? | 66 | 12µM* | ? | ?
COc1ccccc1C(CC(=O)O)NS(=O)(=O)c1ccc2c(c1)N(C(C)=O)CC(C)O2 (stereo not drawn) | 4% | 3% | -5 | 1% | 4% | -21%
O=C(c1ccccc1)C1CCN(C(=O)C2CCC(=O)N(Cc3ccccc3F)C2)CC1 (stereo not drawn) | 21µM* | 1% | 12 | 16µM* | -2% | 5%
CCNc1ccc(S(=O)(=O)N(C)C)cc1NCC(=O)Nc1ccc(F)c(Cl)c1 | 21µM* | -8% | -8 | 12µM* | 1% | -6%
C=CCNc1nc(NCc2cccc(OC)c2)c2sc(-c3ccccc3)cc2n1 | 4.1µM* | ? | -108* | 5.8µM* | ? | ?
Oc1c(Cl)cc(Cl)cc1CNc1nccs1 | -9% | -19% | 25 | -1% | -14% | -1%
CCNC(=O)COC(=O)c1cc(-c2ccc(OC)cc2)nc2ccccc12 | ? | 2% | -6 | ? | -21% | -12%
Cc1ccc(NC(=O)Nc2ccccc2C(N)=O)cc1 | ? | -1% | 0 | ? | 21% | -21%
O=c1[nH]c2cc3c(cc2cc1C(c1nnnn1C1CCCC1)N1CCCc2ccccc21)OCCO3 (stereo not drawn) | -13% | -1% | 1 | -1% | 1% | 3%
COc1ccc(NC(=O)c2cccc3c(-c4cnn(C)c4)coc23)cc1 | 23µM* | -11% | ? | ? | -20% | ?
O=C(Nc1ncc(Cc2cccc(Cl)c2)s1)C1=NCCN1 | ? | 20µM* | -4 | 16µM* | 0% | 10%
CCc1nc(SCC(=O)Nc2ccc(N(C)C)cc2)c2ccccc2n1 | 15µM* | -2% | ? | ? | -12% | 0%
